PHOSPHO1 inh = PHOSPHO1 (human) inhibition. recombinant PHOSPHO1, absorbance phosphatase assay. Q8TCT1. 290,000 compounds, 1.1% hits. inhibition, % at 13.3 µM; in the data active = inhibition above about 60%
UBC9 SUMO inh = SUMOylation inhibition; AID 2006; HTRF SUMOylation assay, SAE1/SAE2 + UBC9, in vitro; P63279; inhibition, % at 35 µM; 290,000 compounds, 0.36% hits; in the data active = inhibition above about 50%, passing the limit was not always enough
NadD block = blocks S. aureus nicotinate mononucleotide adenylyltransferase. purified NadD enzyme, colorimetric absorbance read-out. 360,000 compounds, 0.78% hits. inhibition, % at 20 µM; in the data active = inhibition above about 26%
p-CIP stab down = lowers stability of the mouse p/CIP coactivator protein; Q05BA5; F442A p/CIP-EGFP cells, EGFP fluorescence, 16 h; decrease of EGFP signal, % at 10 µM; 290,000 compounds, 0.01% hits;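 active = EGFP signal decrease of at least 30% at 10 µM or well 3 SD below plate mean, unless failing retest; inactive = the rest, including hits failing retest or dose response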
Target sequence (Q05BA5 1-1403): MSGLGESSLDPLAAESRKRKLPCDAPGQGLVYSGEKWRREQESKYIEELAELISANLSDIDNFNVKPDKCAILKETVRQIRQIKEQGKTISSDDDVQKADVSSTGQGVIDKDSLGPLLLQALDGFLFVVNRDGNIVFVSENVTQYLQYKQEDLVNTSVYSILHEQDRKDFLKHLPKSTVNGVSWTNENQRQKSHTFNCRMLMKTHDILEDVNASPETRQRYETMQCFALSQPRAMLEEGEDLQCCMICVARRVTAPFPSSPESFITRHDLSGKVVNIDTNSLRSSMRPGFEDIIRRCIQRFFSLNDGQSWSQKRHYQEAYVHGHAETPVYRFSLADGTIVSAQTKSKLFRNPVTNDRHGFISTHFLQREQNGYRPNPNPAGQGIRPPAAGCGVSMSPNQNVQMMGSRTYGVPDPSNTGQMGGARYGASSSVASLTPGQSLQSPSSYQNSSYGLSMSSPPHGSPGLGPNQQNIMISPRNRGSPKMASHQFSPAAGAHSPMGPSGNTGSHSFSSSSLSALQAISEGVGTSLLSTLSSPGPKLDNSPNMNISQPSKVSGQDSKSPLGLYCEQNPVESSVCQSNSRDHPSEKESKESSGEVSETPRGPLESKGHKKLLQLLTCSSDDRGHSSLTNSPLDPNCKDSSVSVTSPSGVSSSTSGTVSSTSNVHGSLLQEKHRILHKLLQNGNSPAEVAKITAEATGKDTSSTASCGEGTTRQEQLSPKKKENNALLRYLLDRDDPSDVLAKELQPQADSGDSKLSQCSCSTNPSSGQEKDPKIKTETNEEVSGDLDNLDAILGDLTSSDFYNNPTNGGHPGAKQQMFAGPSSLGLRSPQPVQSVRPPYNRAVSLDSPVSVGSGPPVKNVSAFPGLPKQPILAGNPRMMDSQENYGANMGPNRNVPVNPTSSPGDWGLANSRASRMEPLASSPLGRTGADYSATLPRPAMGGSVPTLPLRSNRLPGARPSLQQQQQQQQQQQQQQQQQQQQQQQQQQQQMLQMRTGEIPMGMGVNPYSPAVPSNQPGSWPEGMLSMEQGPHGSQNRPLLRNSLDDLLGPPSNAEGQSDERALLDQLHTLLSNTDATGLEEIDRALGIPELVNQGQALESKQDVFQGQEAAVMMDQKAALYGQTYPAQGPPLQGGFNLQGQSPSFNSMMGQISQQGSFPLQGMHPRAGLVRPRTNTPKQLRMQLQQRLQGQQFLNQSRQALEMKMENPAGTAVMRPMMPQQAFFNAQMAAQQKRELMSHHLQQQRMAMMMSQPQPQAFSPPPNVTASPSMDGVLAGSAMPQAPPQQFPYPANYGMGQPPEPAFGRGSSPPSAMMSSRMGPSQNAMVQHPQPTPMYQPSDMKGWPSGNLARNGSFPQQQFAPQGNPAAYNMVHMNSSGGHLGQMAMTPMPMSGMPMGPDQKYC
Active calls of the source: *; / = no result shown; ! = repeats disagree. This is a sample that favours compounds with a hit; in the whole collection about 1.8% have one here.

SMILES	PHOSPHO1 inh	UBC9 SUMO inh	NadD block	p-CIP stab down
COc1cc(NC(=O)[C@H]2O[C@@H](n3ccc(N)nc3=O)[C@H](O)[C@@H]2O)cc(OC)c1OC	/	/	-0.9	/
NC(=O)c1ccccc1NC(=O)c1cccc(C(=O)Nc2ccccc2C(N)=O)n1	/	/	9.7	/
Cc1cc(C)c2c(N=NN3CCCCC3)[nH]nc2n1	-23.5	4.5	0.8	3.6
O=C(NCc1cccnc1)c1cc(C2CCCCN2S(=O)(=O)c2cccc3cccnc23)on1 (centres undefined)	/	/	2.3	/
Cc1cc(=O)oc2cc(OCc3ccc(C(=O)OCC(=O)NC4CCS(=O)(=O)C4)cc3)ccc12 (centres undefined)	3.2	13.2	-1.0	-1.3
O=C(NC1(O)C(=O)c2ccccc2C1=O)c1ccccc1	1.2	83.9*	-0.4	7.1
CCCCC(=O)Nc1nc(C)c(-c2csc(Nc3ccccc3OC)n2)s1	93.8*	22.2	25.2	-8.1
O=C(N/N=C/c1cccc([N+](=O)[O-])c1)c1cccc(Br)c1	-7.2	-3.6	-2.8	10.7
C/C(=N/NS(=O)(=O)c1ccc(Br)cc1)c1ccc(NC(=O)c2ccc(C)o2)cc1	74.3*	-7.4	12.2	0.1
Cc1ccc(N=C2NC(=O)/C(=C/c3cn(C)c4ccccc34)S2)cc1C	1.5	34.7	33.9*	-49.0
S=c1[nH]c(-c2ccccc2)cn1/N=C/c1ccncc1	69.9*	14.3	2.5	-1.2
CCc1ccc(NC(=O)Nc2cccs2)cc1	73.7*	8.5	-5.9	-15.6
COc1cc(CN2CCC(CO)(CCOc3ccccc3)CC2)cc(OC)c1OC	24.8	5.4	-4.2	-16.1
Cc1ccc(C(=O)Oc2ccc(C(=O)COC(=O)C3CC(=O)N(Cc4ccco4)C3)cc2)cc1 (centres undefined)	-1.2	-21.9	6.9	-10.8
Cc1nc2ccccc2c(=O)n1/N=C/c1ccc(O)c(O)c1O	31.6	77.0	32.8*	-7.0
COc1cccc(Cn2c3ccc(NC(=O)CCc4ccc(F)cc4)cc3c(=O)n2C)c1	/	/	-4.2	/
COc1cccc(CNC(=O)COC(=O)c2nn(C)c(=O)c3ccccc23)c1	/	/	-4.2	/
CC(=O)Nc1ccc(CNc2nc(NC(C)C)nc3cc(-c4ccccc4)sc23)cc1	/	/	22.3	/
O=C(N/N=C/c1cccc([N+](=O)[O-])c1)c1ccc(Br)cc1	64.7*	0.5	4.2	3.0
Cc1ccccc1Nc1nc(-c2sc(NC(=O)c3ccccc3)nc2C)cs1	69.4*	-20.2	/	-1.6
Cc1ccc(NC(=O)Nc2cccs2)cc1	8.9	-12.9	1.7	-2.3
CC1=C(C(=O)N2CCOCC2)CC(CC(=O)NCCCN(C)C)C(=O)N1Cc1ccc(F)cc1 (centres undefined)	/	/	1.9	/
COc1cc2c(cc1N)-c1ccc(N)cc1C2	/	/	8.9	/
O=C(NNC(=O)c1sc2ccccc2c1Cl)Nc1ccc(Cl)cc1	27.6	52.5*	-2.3	-4.9
Cc1ccc2nc(N3C(=O)C(O)=C(C(=O)c4ccco4)C3c3ccc(O)cc3)sc2c1 (centres undefined)	36.2	17.8	10.8	-7.5
SMILES	PHOSPHO1 inh	UBC9 SUMO inh	NadD block	p-CIP stab down
Cc1ccc2nc(N3C(=O)C(O)=C(C(=O)c4ccc(C)o4)C3c3ccco3)sc2c1 (centres undefined)	/	/	25.9	/
COc1cc2c(cc1NC(=O)C(C)N1CCN(S(=O)(=O)c3ccc(C)c(C)c3)CC1)oc1ccccc12 (centres undefined)	3.9	17.4	0.7	-3.2
Cn1c(C2CCCN2C(=O)OC(C)(C)C)n[nH]c1=S (centres undefined)	97.1*	15.5	-0.8	-2.2
O=[N+]([O-])c1ccc(Sc2n[nH]c(-c3ccccc3)n2)nc1	83.7*	-9.5	7.8	10.3
Cc1csc(C(=O)O)c1NC(=O)c1c(Cl)cccc1Cl	46.3	11.6	-6.9	-10.7
COCCN1CSC(=S)N(Cc2ccco2)C1	94.5*	7.2	-3.8	1.1
Cc1ccc(S(=O)(=O)NC(=O)C2(C)CCN2C(=O)c2cccc(F)c2)nc1 (centres undefined)	/	/	6.4	/
CC(C)OC(=O)CSc1nnc(-c2ccc(C(C)(C)C)cc2)n1N	66.7*	2.2	0.0	7.8
O=C1c2ccccc2C(=O)N1/N=C/c1ccc(O)c(O)c1O	29.7	71.5*	7.1	-10.5
CNC(=S)N=Nc1c(O)[nH]c2ccc(C(C)C)cc12	-4.5	-46.4	-1.9	9.3
Cc1ccc(NC(=O)CSc2nnc(-c3ccco3)c(-c3ccco3)n2)cc1	60.2*	58.6	15.8	-3.7
Brc1ccccc1C1=Nn2c(nnc2-c2ccccc2)SC1	83.3*	-6.5	-1.7	2.0
COc1cc(/C=N/n2c(-c3ccc4c(c3)NC(=O)CO4)csc2=Nc2cccc(C)c2)ccc1O	-1.5	1.1	34.6*	-5.1
CCOC(=O)c1c(NC(=O)COC(=O)c2ccc(C)s2)sc2c1CC(C)(C)NC2(C)C	/	/	-4.4	/
Cc1ccc(Cl)cc1-c1cc(C(=O)NCc2ccc(C(F)(F)F)cc2)[nH]n1	/	/	3.9	/
O=C(COC(=O)CCC(=O)c1ccc(F)cc1)Nc1ccccc1	6.6	4.2	-5.8	1.9
COCc1cc(=O)n2[nH]c(N)nc2n1	23.6	-8.1	-3.7	1.4
N#Cc1cccc(-c2csc(C(O)c3ccc(F)cc3)n2)c1 (centres undefined)	/	/	-2.8	/
O=c1cc(-c2ccccc2)nc2c(-c3ccccc3)c(C(F)(F)F)[nH]n12	29.0	50.6*	11.2	-1.9
COc1cc(/C=C2/SC(=S)N(CC(=O)NNC(=O)c3ccc(F)cc3)C2=O)cc(OC)c1OC	/	/	4.0	/
O=C(Cn1cc([N+](=O)[O-])cn1)N1CCc2ccccc2C1	61.0*	12.5	-6.5	-2.0
CCOC(=O)c1c(N)sc2c1CCSC2	65.1*	7.7	13.6	-11.9
O=C(NN1C(=O)/C(=C/C=C/c2ccccc2)SC1=S)c1ccncc1	0.6	6.0	34.5*	7.5
CC(C)(C)c1ccc(-c2nnc(SCC(=O)O)n2N)cc1	75.1*	11.4	8.8	-3.8
Brc1cccc(-c2nc3c4ccccc4ccn3c2Cc2ccccc2)c1	/	/	6.2	/
SMILES	PHOSPHO1 inh	UBC9 SUMO inh	NadD block	p-CIP stab down
Cc1ccccc1OCC(O)Cn1c(SC(C)C)nc2c1c(=O)[nH]c(=O)n2C (centres undefined)	91.4*	9.7	8.0	-9.5
O=C(Cn1cnc2ccccc2c1=O)N1CCc2ccccc2C1	62.9*	-5.3	-6.8	-5.7
CCC(C)C(=O)Nc1nc(C)c(-c2csc(Nc3ccccc3OC)n2)s1 (centres undefined)	74.3*	24.5	7.8	-1.8
C[C@@H]1CN([C@H](C)CO)C(=O)CCCn2nncc2CO[C@H]1CN(C)Cc1ccc(Oc2ccccc2)cc1	/	/	-4.1	/
O=C(Nc1ccccc1Cl)c1c(F)c(F)c(F)c(F)c1F	/	/	-1.9	/
CCC(C)Sc1cccc(-c2nc3ccc(Cl)cn3c2NCc2ccccc2)c1 (centres undefined)	/	/	31.2*	/
CCCS(=O)(=O)NC(=O)C1(C)CCCN(C(=O)c2ccccc2C(F)(F)F)C1 (centres undefined)	/	/	-3.8	/
CC(=O)Nc1ccc(OCCC[n+]2ccccc2)cc1	60.1*	-7.6	-6.8	-12.2
Cc1ccc(-n2ncc3c2ncn2c(C)nnc32)cc1C	60.1*	17.3	-3.8	-0.3

From PubChem
